Reference: PubChem BioAssay

Experiments:
[1] = target: Tumor necrosis factor receptor superfamily member 10B (Homo sapiens) (UniProt O14763); assay: caspase-8 TRAIL sensitization, hit retest, confirmation, cell-based, NB7+caspase-8, with/without TRAIL, luminescence panel (AID 651596); details: NB7 neuroblastoma + caspase-8, TRAIL sensitization, luminescence viability, with TRAIL, mean of runs, at 10 µM, stronger effect = higher value
[2] = as above; details: NB7 neuroblastoma + caspase-8, without TRAIL, luminescence viability, without TRAIL, mean of runs, at 10 µM

Sequence of Tumor necrosis factor receptor superfamily member 10B (Homo sapiens) (O14763 whole entry, looked up): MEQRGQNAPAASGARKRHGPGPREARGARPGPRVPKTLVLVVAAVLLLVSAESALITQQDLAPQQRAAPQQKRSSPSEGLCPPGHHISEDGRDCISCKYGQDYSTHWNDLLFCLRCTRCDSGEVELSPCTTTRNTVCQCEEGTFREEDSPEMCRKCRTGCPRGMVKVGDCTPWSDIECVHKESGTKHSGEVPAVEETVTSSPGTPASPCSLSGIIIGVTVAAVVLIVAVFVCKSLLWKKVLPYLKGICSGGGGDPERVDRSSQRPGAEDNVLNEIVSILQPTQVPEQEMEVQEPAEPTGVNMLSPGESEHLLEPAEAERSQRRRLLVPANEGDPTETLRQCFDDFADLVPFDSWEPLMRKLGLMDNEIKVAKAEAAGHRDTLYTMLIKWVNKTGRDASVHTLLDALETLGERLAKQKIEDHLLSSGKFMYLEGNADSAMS

Row | Structure (SMILES) | activity [1] [%] | activity [2] [%]
1 | COc1ccc(C2NN=C(c3ccc(C)cc3)S2)cc1OC (centres undefined) | 60 | 55
2 | O=C(Nc1nc2ccccc2n1CCN1CCCCC1)C1CCCCC1 | 56.6 | 54.1
3 | O=S(=O)(c1ccc2c(c1)C(=NO)c1cc(S(=O)(=O)N3CCCCC3)ccc1-2)N1CCCCC1 | 98.8 | 99.3
4 | Cc1nc(NCC2CCCO2)nc2c1C(=O)CC(C)C2 (centres undefined) | 33 | 40.6
5 | COn1c(SCc2cccc(Cl)c2)nc2ccccc2c1=O | 52.4 | 26.3
6 | CC(OC(=O)c1ccc(S(C)(=O)=O)c([N+](=O)[O-])c1)C(=O)NC1C2CC3CC(C2)CC1C3 (centres undefined) | 77.8 | 97.9
7 | Cc1ccc(NC(=O)C(=O)Nc2ccccn2)cc1 | 75.7 | 71.7
8 | CC1Oc2ccccc2C=C1/C=N/NC(=O)c1ccccc1O (centres undefined) | 46.1 | 44.9
9 | Cc1ccc(NC(=S)c2nc3ccccc3[nH]2)cc1 | 74.3 | 69.7
10 | COc1ccc(Cn2c(SCc3cc(C)ccc3C)nc3cc(OC)c(OC)cc3c2=N)cc1 | 94.9 | 97.8
11 | C#CC(=O)N(c1cc(OC)ccc1OC)C(C(=O)NC1CCCC1)c1cccs1 (centres undefined) | 98.2 | 98.5
12 | CCc1ccc2nc(N(CCCN(C)C)C(=O)c3ccc(C(=O)c4ccccc4)cc3)sc2c1 | 50.6 | 18.7
13 | CCCc1ccc(-c2cc(C(=O)N/N=C/c3ccc([N+](=O)[O-])o3)c3ccccc3n2)cc1 | 91.6 | 93.3
14 | CN(C)c1ccc(Sc2ccc3nc(N)nc(N)c3c2)cc1 | 62.9 | 73
15 | O=C(CC1CCCC1)Nc1nc2ccccc2[nH]1 | 49.7 | 62.4
16 | N/C(CCS(=O)(=O)c1ccc(Cl)cc1)=N\OC(=O)c1ccc(Cl)cc1 | 98.2 | 93.3
17 | C/C(=N\Nc1nc2ccccc2s1)c1cccs1 | 52.8 | 30.2
18 | COc1ccc(/C=C(\C#N)c2nc3ccccc3[nH]2)cc1O | 56.5 | 72.5
19 | CCOC(=O)c1cnc2c(Cl)c(Cl)ccc2c1N1CCN(C)CC1 | 39.3 | 43
20 | COc1cc(OC)cc(C(=O)Nc2ccc3c(c2)OCCO3)c1 | 47.1 | 43.8
21 | COc1ccc(C(=O)Nc2ccc3ncccc3c2)cc1 | 87.7 | 85.3
22 | COC(=O)c1ccc(N/C=C/C(=O)c2ccccc2)cc1 | 61.3 | 80.2
23 | O=C(NC(=S)Nc1ccc(Cl)cn1)c1cccs1 | 79.4 | 76.3

Row | Structure (SMILES) | activity [1] [%] | activity [2] [%]
24 | Cc1ccc(NC(=O)c2ccc3c(c2)OCCO3)nc1 | 76.8 | 77.2
25 | CCS(=O)(=O)c1ncc(Cl)c(C(=O)Nc2ccc(S(=O)(=O)N(C)c3ccccc3)cc2)n1 | 99.2 | 99.7
26 | CNS(=O)(=O)c1cccc(C(=O)OCC(=O)c2cc(C)n(CC3CCCO3)c2C)c1 (centres undefined) | 77.7 | 67
27 | Cc1cc(C)cc(N2C(N)=NC(N)=NC2c2ccccc2F)c1 (centres undefined) | 51.1 | 72.4
28 | CC(C)C[C@H]1CNC(=S)N1C[C@H]1CCCN1C[C@H](Cc1ccccc1)N1C[C@H](Cc2ccc(O)cc2)N(CC2CCCCC2)C1=S | -0.175 | -1.23
29 | Cc1ccc(-c2nn(-c3ccccc3)cc2NC(=O)CCl)cc1 | 94 | 95
30 | CCOC(=O)CSc1nc(-c2ccncc2)ccc1C#N | 55.8 | 55.1
31 | Clc1ccc(-c2nnc(-c3ccccc3)o2)c(Cl)c1 | 81.8 | 79
32 | O=C(NCCN1C(=O)S/C(=C\c2ccc(Cl)c([N+](=O)[O-])c2)C1=O)C1=COCCO1 | 63.1 | 72.9
33 | O=C(N/N=C/c1cn(-c2ccccc2)nc1-c1cc2ccccc2o1)c1cccnc1 | 61.2 | 50.2
34 | Cc1nn(-c2ccccc2)c(C)c1/C=N/NC(=O)c1cc(C23CC4CC(CC(C4)C2)C3)[nH]n1 | 74.1 | 60
35 | CCOC(=O)c1sc(NC(=O)c2ccccc2)cc1C | 59.1 | 54.5
36 | O=C(Nc1ccncc1)c1ccc(-c2ccccc2)cc1 | 24.3 | 21
37 | CN1CCN(c2ccc3sc(-n4ccc5ccccc54)nc3c2)CC1 | 76.2 | 64.5
38 | CSc1ccc(C2NC(=O)c3ccccc3N2)cc1 (centres undefined) | 31.3 | 45.8
39 | NC(Cc1ccc(C(F)(F)F)cc1)c1csc(NC(=O)Nc2ccccc2Cc2ccccc2)n1 (centres undefined) | 75 | 96.2
40 | O=C1C(=Cc2ccc(F)cc2)CCc2ccccc21 | 82.8 | 76.7
41 | Nc1nc(N)c2cc(Sc3ccc4ccccc4c3)ccc2n1 | 61 | 73.9
42 | O=C(/C=C\Nc1ccccn1)c1ccccc1 | 55.4 | 53.2
43 | COc1ccc2nc(Nc3nc(-c4cc5ccccc5oc4=O)cs3)sc2c1 | 50.4 | 47.4
44 | Cc1onc(-c2c(F)cccc2Cl)c1C(=O)Nc1nc2ccccc2[nH]1 | 31.9 | 30.2
45 | CCc1cc2c(=O)c(-c3cnn(-c4ccccc4)c3)c(C)oc2cc1OCC(=O)Nc1ccc(F)c(F)c1 | 37.2 | 26.4
46 | Cc1ccc2nc(NC(=S)NC(=O)c3ccco3)sc2c1 | 77.9 | 62.9

Row | Structure (SMILES) | activity [1] [%] | activity [2] [%]
47 | CC(O)CC(=O)OC[C@]12CC[C@H]3[C@@](C)(CC[C@H]4C(C)(C)CCC[C@]34C)[C@@H]1CC(C1=CC(=O)OC1O)O2 (some centres undefined) | 87.1 | 93
48 | C#CCSc1nnc(-c2ccc(OC)cc2)o1 | 97.1 | 89.3
49 | CCCCC[C@@H](C)N1C[C@H](COCc2ccccc2)Oc2cc(N3CC[C@@H](N(C)C)C3)ccc2S1(=O)=O | 13 | 43.6
50 | CNc1ncnc(Sc2nc(N)nc3nc[nH]c23)c1[N+](=O)[O-] | 72 | 77.6
51 | CC(C)c1ccc(C(=O)NC2=NCCS2)cc1 | 63.5 | 67.1
52 | CC(C)Cc1ccc(C(C)CC2=CCC(CN(C)C)C2=O)cc1 (centres undefined) | 86.2 | 91.8
53 | CCCC(=O)N1CCN(c2ccc(NC(=O)c3cc4ccccc4o3)cc2Cl)CC1 | 83 | 58.6
54 | O=C(COc1ccc(CO)cc1Cl)Nc1ccc(F)cc1 | 44.5 | 47.6
55 | O=C(Nc1ccc2c(c1)nc1n2CCSC1)c1ccco1 | 77.4 | 75.2
56 | Cc1ccc(Nc2nc(NCc3ccco3)c3ccccc3n2)cc1 | 41.2 | 45.6
57 | Cc1ccc2nc(-c3cccc(N)c3)[nH]c2c1 | 71.5 | 59.6
58 | Cc1ccc(-c2nc(NC(=O)c3nn(C)cc3[N+](=O)[O-])sc2C)cc1 | 97.6 | 99.3
59 | Cc1ccc(C(=O)NC2CCCCCCC2)c(Cl)c1 | 62.7 | 53.6
60 | Cc1ccc(C(C#N)=Cc2ccc3c(c2)OCO3)cc1 | 68.5 | 65.2
61 | O=C(Nc1ccc2ccccc2c1)c1ccc(Cl)cc1Cl | 63.9 | 60.5
62 | Cc1ccccc1/C(N)=N/OC(=O)/C=C/c1ccccc1 | 98.7 | 97.3
63 | COn1c(SC2CCCCC2)nc2ccccc2c1=O | 60.3 | 60.1
64 | Nc1nc2ccccc2n1C(=O)c1ccccc1 | 87.9 | 85.9
65 | CCCOc1ccc(-c2cn3ccccc3n2)cc1 | 92.7 | 91.2
66 | Cc1ccc(OCC(=O)NC(=S)Nc2ccccn2)c(Br)c1 | 86.3 | 81.9
67 | Cn1c(N)c(C(=O)CCl)c(=O)n(Cc2ccccc2)c1=O | 96 | 77.9
68 | O=C(/C=C/[C@H]1O[C@@H](n2cnc3c(NC(=O)c4ccccc4)ncnc32)[C@H](O)[C@@H]1O)NCC1CCCO1 (some centres undefined) | -2.52 | -37
69 | CCOc1ccc(N=Cc2c(C)[nH]n(-c3nc4ccccc4[nH]3)c2=O)cc1 | 87.4 | 86.2

Row | Structure (SMILES) | activity [1] [%] | activity [2] [%]
70 | CCn1nc(C(=O)NCCc2ccc(S(N)(=O)=O)cc2)c2ccccc2c1=O | 16 | 41.1
71 | CCOc1cc(/C=N/N=C(/N)c2nonc2N)cc(Br)c1OCc1ccc(Cl)cc1 | 30.7 | 37.3
72 | O=C(Oc1ccc2ccccc2c1Cl)N1CCCCCC1 | 20.1 | 12.2
73 | NNc1nc(-c2ccccc2)nc2sc3c(c12)CCCC3 | 57.2 | 54.4
74 | Nc1ccc(C(=O)Nc2nc3ccccc3s2)cc1 | 44.8 | 41
75 | CC(C)NC(=O)c1ccc2c3n(nc2c1)-c1ccccc1CO3 | 95.8 | 95.5
76 | O=C(Nc1ccc(-c2cn3ccccc3n2)cc1)c1cccs1 | 76.2 | 66.1
77 | CC(C)(C)OC(=O)NCCCC[C@H](NC(=O)c1nc[nH]c1C(=O)NC(c1ccccc1)c1ccccc1)C(=O)OC(C)(C)C | 67 | 23.8
78 | FC(F)(F)c1cccc(-c2nc3nc(Cl)c(Cl)nc3[nH]2)c1 | 57.3 | 42.6
79 | CC(=O)Nc1cc(-c2cccc(C(=O)NCCN(C)C)c2)cn2c(-c3cccc(C(F)(F)F)c3)cnc12 | 65.3 | 89.8
80 | C/C(=N\NC(=O)c1ccn(C)n1)c1cccc(NC(=O)c2ccc(C)s2)c1 | 48.5 | 45.5
81 | Cc1ccc(-c2nn3c(C)nnc3c3ccccc23)cc1S(=O)(=O)NCc1ccccc1 | 48.2 | 51.6
82 | Cc1cccc(-c2nc3cc(NC(=O)C4CCCO4)ccc3o2)c1 (centres undefined) | 66.7 | 64.7
83 | Cc1cnc(NC(=O)c2ccc(OCC3CCCO3)cc2)s1 (centres undefined) | 93.3 | 94.7
84 | COc1ccc(NC(=O)c2cccc(N3C(=O)c4ccc(C(=O)Nc5ccc(OC)c(O)c5)cc4C3=O)c2)cc1O | 71.7 | 85.6
85 | Cc1ccc(C2=NN(C(=O)CCl)C(c3cccs3)C2)o1 (centres undefined) | 99.6 | 99.1
86 | COc1ccc(C[C@H](N)C(=O)N[C@H]2[C@@H](O)[C@H](n3cnc4c(N(C)C)ncnc43)O[C@@H]2CO)cc1 | 98.4 | 99.2
87 | COC(=O)C1=C(C(=O)OC)[C@@H]2N(Cc3ccccc3)c3ccccc3[C@@]23C[C@@H](C(=O)OC)N(C(=O)c2cccs2)C3=N1 | 17.8 | -45.8
88 | COc1cccc(N=c2oc3ccc(OC)cc3cc2-c2nc3ccccc3[nH]2)c1 | 12.8 | 18.1
89 | CNc1nnc(-c2ccc(N(C)C)cc2)s1 | 73.4 | 61.2
90 | Cc1cc(C)cc(N2C(N)=NC(N)=NC2c2cccc(Cl)c2)c1 (centres undefined) | 57.8 | 74.3
91 | O=C(Nc1ccc(NC(=O)c2ccco2)nc1)c1ccco1 | 71.2 | 61.5
92 | Cc1ccc(-c2cnc3cc(C)nn3c2)cc1 | 73.9 | 66.8
